Outcome data for one compound are collected here from PubChem BioAssay AID1117271 (Broad Institute, 2014).

Potency and affinity values are given separately. Active and inactive are the calls of the source. A call without a number means that no potency is given here. The rule behind the calls is not given here.

This assay can be described thus: inhibitors of orthopox intermediate gene expression, dose response, cell-based, single fluorophore reporter, dry powder (AID 1117271). The following applies: orthopoxvirus-infected cells, fluorescent expression reporter, plate reader; series mostly up to 10 µM.

Consider `COc1ccccc1-c1ccc(CN(C)C[C@@H]2Oc3cc(C#C[C@@H](C)O)ccc3S(=O)(=O)N([C@@H](C)CO)C[C@@H]2C)cc1`, for which the compound was called inactive.
